Source: PubChem BioAssay AID2588 (National Center for Advancing Translational Sciences (NCATS), 2010)
Records with an inconclusive call do not appear. The source made the active and inactive calls. The call rests on the fitted dose curve; in most records, active means well fitted inhibition curve with a large enough effect; inconclusive means small, poorly fitted or top-dose-only effect, or effect the other way; inactive means flat fitted curve, though single readings scatter.

The compounds below were run against Lysosomal acid glucosylceramidase (Homo sapiens) (UniProt P04062) (assay: qHTS Assay for Inhibitors and Activators of N370S glucocerebrosidase as a Potential Chaperone Treatment of Gaucher Disease: Activity in Non-Mutant Spleen Homogenate Using a Red Fluorescent Substrate). Settings: red fluorogenic substrate GCase activity; series mostly up to 50.2 µM; activity change, negative = inhibition: at the top concentration.
Sequence of Lysosomal acid glucosylceramidase (Homo sapiens) (P04062 whole entry, looked up): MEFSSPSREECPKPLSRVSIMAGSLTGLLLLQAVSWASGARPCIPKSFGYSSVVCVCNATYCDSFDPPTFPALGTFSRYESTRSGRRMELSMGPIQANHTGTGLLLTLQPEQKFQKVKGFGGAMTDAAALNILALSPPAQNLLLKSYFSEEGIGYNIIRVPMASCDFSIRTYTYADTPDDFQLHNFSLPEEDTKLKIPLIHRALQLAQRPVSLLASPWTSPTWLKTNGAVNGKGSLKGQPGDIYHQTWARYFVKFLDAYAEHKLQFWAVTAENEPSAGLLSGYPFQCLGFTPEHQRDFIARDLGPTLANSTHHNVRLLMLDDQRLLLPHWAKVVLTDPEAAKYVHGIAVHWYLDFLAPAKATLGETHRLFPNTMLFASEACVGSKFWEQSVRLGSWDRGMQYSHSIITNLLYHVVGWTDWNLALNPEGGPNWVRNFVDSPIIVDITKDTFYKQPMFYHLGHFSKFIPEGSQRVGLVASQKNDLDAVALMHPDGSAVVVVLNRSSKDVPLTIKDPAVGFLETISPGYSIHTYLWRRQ
Excerpt: NIH Chemical Genomics Center [NCGC]
NIH Molecular Libraries Probe Production Centers Network [MLPCN]
Assay Submitter (PI): Wei Zheng
Glucocerebrosidase (GC) catalyzes the hydrolysis of beta-glucocerebroside to glucose and ceramide in lysosomes. Mutations in the glucocerebrosidase gene result in Gaucher disease, an autosomal recessive lysosomal storage disorder. Many of the mutations encountered in patients with Gaucher disease are missense alterations that may cause misfolding, decreased stability and/or mistrafficking of this lysosomal protein. […] These inhibitors include iminosugar analogs and three non-iminosugar inhibitors identified from a previous HTS of 62,000 compounds with the wild type recombinant enzyme. However, the enhancement of enzyme activity by the chaperone action of an enzyme inhibitor must be balanced against the direct inhibition of the enzyme. An enzyme activator could also function as a chaperone by binding to the enzyme and helping to correct its misfolding and mistrafficking. While activators for GC have not yet been identified, they may have better therapeutic potential than inhibitors. Therefore the discovery and development of chemical activators may provide a new strategy for the chaperone therapy.
We have optimized a new assay using N370S mutant GC derived from the spleen of a Gaucher patient. […] In addition, the MLPCN compound library has expanded, which increases the chance of finding new and better probes.
This confirmation assay tests for compound activity in spleen homogenate containing wildtype enzyme using an alternate resorufin-based substrate.
NCGC Assay Protocol Summary:
This is a fluorogenic enzyme assay with resorufin-beta-D-glucopyranoside as the substrate and wildtype glucocerebrosidase from human spleen homogenate as the enzyme preparation. Upon the hydrolysis of this fluorogenic substrate, the resulting product, […] which can be detected by a standard fluorescence plate reader. Data were normalized to the controls for basal activity (without enzyme) and 100% activity (with enzyme). The AC50 values were determined from concentration-response data modeled with the standard Hill equation.
Assay buffer: 50 mM citric acid (titrated with potassium phosphate to pH 5.0), 100 mM potassium chloride, 10 mM sodium chloride, 1 mM magnesium chloride, 0.01% Tween-20.
1536-well assay protocol:
(1) Add 2 ul/well of spleen homogenate (27 ug final)
(2) Add 23 nL compounds in DMSO solution. The final titration was 0.5 nM to 58 uM.
(3) Add 2 ul of substrate (1 mM final)
(4) Incubate at 37C for 40 min.
(5) Add 2 ul stop solution (1M NaOH and 1M Glycine mixture, pH 10)
(6) Detect the assay plate in a ViewLux plate reader (PerkinElmer) with Ex=365 nm and Em=440nm.
Keywords: Glucocerebrosidase, beta-glucosidase, Gaucher Disease, pharmacological chaperone, chaperone therapy, high throughput screening, glucocerebrosidase inhibitor, MLSMR, MLSCN, NIH Roadmap, qHTS and NCGC
For COc1ccccc1C(=O)COC(=O)c1ccccc1OCC(=O)Nc1ccc(SC(F)F)cc1, the “activity change, negative = inhibition” value was 3.84% (inactive).
COC(=O)c1ccccc1NC(=O)c1ccc2c(c1)C(=O)N(Cc1ccccc1)C2=O was tested, and the “activity change, negative = inhibition” value was 8.05% (inactive).
With COc1ccc(S(=O)(=O)N2CCN(c3nc(-c4ccccc4)nc4ccccc34)CC2)cc1 the Potency was 2510 nM (active).
Cc1ccc(S(=O)(=O)N2CCN(c3nc(-c4cccs4)nc4ccccc34)CC2)cc1 was tested, and the Potency was 316 nM (active).
O=C(Nc1cc(Br)ccc1O)c1cnn2c(C(F)F)cc(C3CC3)nc12 was tested, and the “activity change, negative = inhibition” value was 8.3% (inactive).
For O=S(=O)(c1ccccc1C(F)(F)F)N1CCN(c2nc(-c3cccs3)nc3ccccc23)CC1, the Potency was 224 nM (active).
In the case of O=S(=O)(c1ccc(F)cc1)N1CCN(c2nc(-c3ccccc3)nc3cc(Cl)ccc23)CC1, the “activity change, negative = inhibition” value is reported as -14.7% (inactive).
Nc1nc(-c2ccccc2)c(N=Nc2ccc(Cl)cc2)s1 was tested, and the “activity change, negative = inhibition” value was -17.6% (inactive).
For O=S(=O)(c1ccc(F)cc1)N1CCN(c2nc(-c3cccs3)nc3cc(Cl)ccc23)CC1, the “activity change, negative = inhibition” value was 0.766% (inactive).
For Cc1ccc(S(=O)(=O)N2CCN(c3nc(-c4ccc(F)cc4)nc4cc(Cl)ccc34)CC2)cc1, the “activity change, negative = inhibition” value was -16.6% (inactive).
For N#Cc1ccc(S(=O)(=O)N2CCN(c3nc(-c4cccs4)nc4ccccc34)CC2)cc1, the Potency was 794 nM (active).
In the case of O=S(=O)(c1ccc(C(F)(F)F)cc1)N1CCN(c2nc(-c3cccs3)nc3ccccc23)CC1, the Potency is reported as 1260 nM (active).
In the case of O=S(=O)(c1ccc2c(c1)CCCC2)N1CCN(c2nc(-c3cccs3)nc3ccccc23)CC1, the Potency is reported as 282 nM (active).
For Cc1ccc(S(=O)(=O)Nc2ccc(C(=O)NCc3ccccc3)cc2)cc1, the “activity change, negative = inhibition” value was -9.87% (inactive).
With CC(=O)c1ccc(S(=O)(=O)N2CCN(c3nc(-c4cccs4)nc4ccccc34)CC2)cc1 the Potency was 1120 nM (active).
For Cc1ccc(NC(=O)COc2ccccc2C(=O)Nc2ccccc2)cc1Cl, the “activity change, negative = inhibition” value was -9.18% (inactive).
O=C(COc1ccccc1[N+](=O)[O-])Nc1ccc(Br)cc1 was tested, and the “activity change, negative = inhibition” value was 18.9% (inactive).
In the case of O=C(CSc1nccc(-c2cccs2)n1)Nc1cccc(Cl)c1, the “activity change, negative = inhibition” value is reported as -0.194% (inactive).
With Cc1cc(N2CCC(C)CC2)nc2ccc(NC(=O)C3CCC(C)CC3)cc12 (stereo not given) the Potency was 5010 nM (active).
CCN(CC)c1ccc(C(=O)Nc2ccc3nc(N4CCOCC4)cc(C)c3c2)cc1 was tested, and the Potency was 10000 nM (active).
